# How the values were obtained:
# Assay in all cases: PBM binding z-score (relative to random genomic background probes); higher = stronger binding; sequences stand for … in GC…GCGATTGACAGCGTAGAATGAAGG
# [1] = system: FXR:RXRa (NR concentration 270 nM, RXRa partner concentration 90 nM)
# Summary of the method: (§1)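 Probes were double-stranded and carried 34-nt variable regions with direct-repeat seeds, single-nucleotide variants, half-site ablations and random human genomic background sequences, printed on custom Agilent 4×180K protein-binding microarrays. Arrays were incubated 1 h with ligand-free nuclear receptor dimers in PBS pH 7.4, 2% milk, 0.02% Triton X-100, 1 mM DTT, 0.2 mg/mL BSA and 0.4 mg/ml salmon testes DNA. Antibodies against each partner (one per run) detected binding, and scanned fluorescence was regression-normalized. Binding z-scores use the random background probes as reference.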
# [2] = system: LXRa:RXRa (NR concentration 270 nM, RXRa partner concentration 90 nM)
# Summary of the method: as §1
# [3] = system: LXRa homodimer (NR concentration 270 nM)
# Summary of the method: as §1
# [4] = system: LXRb:RXRa (NR concentration 270 nM, RXRa partner concentration 90 nM)
# Summary of the method: as §1
# [5] = system: LXRb homodimer (NR concentration 270 nM)
# Summary of the method: as §1
# [6] = system: PPARa:RXRa (NR concentration 270 nM, RXRa partner concentration 90 nM)
# Summary of the method: as §1
# [7] = system: PPARg:RXRa (NR concentration 180 nM, RXRa partner concentration 90 nM)
# Summary of the method: as §1
# [8] = system: PPARg:RXRa 270nM:90nM, anti-RXR (NR concentration 270 nM, RXRa partner concentration 90 nM)
# Summary of the method: as §1
# [9] = system: PPARg:RXRa 30nM:10nM, anti-RXR (NR concentration 30 nM, RXRa partner concentration 10 nM)
# Summary of the method: as §1
# [10] = system: PPARg:RXRa 90nM:30nM, anti-RXR (NR concentration 90 nM, RXRa partner concentration 30 nM)
# Summary of the method: as §1
# [11] = system: PPARg:RXRa DBDmut IVT, anti-RXR (DBD mutation: RXRa K156A/R161A, NR concentration 270 nM, RXRa partner concentration 90 nM)
# Summary of the method: as §1
# [12] = system: PPARg:RXRa IVT, anti-PPARg (NR concentration 270 nM, RXRa partner concentration 90 nM)
# Summary of the method: as §1
# [13] = system: PPARg DBDmut:RXRa IVT, anti-PPARg (DBD mutation: PPARg1 K132A/R137A, NR concentration 270 nM, RXRa partner concentration 90 nM)
# Summary of the method: as §1
# [14] = system: PPARg DBDmut IVT, anti-PPARg (DBD mutation: PPARg1 K132A/R137A, NR concentration 270 nM)
# Summary of the method: as §1
# [15] = system: PPARg homodimer (NR concentration 180 nM)
# Summary of the method: as §1
# [16] = system: PXR:RXRa (NR concentration 270 nM, RXRa partner concentration 90 nM)
# Summary of the method: as §1
# [17] = system: PXR homodimer (NR concentration 270 nM)
# Summary of the method: as §1
# [18] = system: RARa:RXR (NR concentration 270 nM, RXRa partner concentration 90 nM)
# Summary of the method: as §1
# [19] = system: RARa homodimer (NR concentration 270 nM)
# Summary of the method: as §1
# [20] = system: RARb:RXRa (NR concentration 270 nM, RXRa partner concentration 90 nM)
# Summary of the method: as §1
Sequence,PBM binding z-score [1],PBM binding z-score [2],PBM binding z-score [3],PBM binding z-score [4],PBM binding z-score [5],PBM binding z-score [6],PBM binding z-score [7],PBM binding z-score [8],PBM binding z-score [9],PBM binding z-score [10],PBM binding z-score [11],PBM binding z-score [12],PBM binding z-score [13],PBM binding z-score [14],PBM binding z-score [15],PBM binding z-score [16],PBM binding z-score [17],PBM binding z-score [18],PBM binding z-score [19],PBM binding z-score [20]
CCTTACGGGTCAATGTTATAGCACGGGTGGTACG,4.09,2.96,0.175,2.61,0.428,3.96,3,3.22,1.1,2.16,1.71,2.59,0.14,0.289,1.3,2.45,-0.0609,3.35,0.558,3.57
TCTGCTAGGTCAGTTGGTCATCTAACGAGCTGCC,1.16,0.727,-0.519,0.51,0.317,1.66,0.954,2.16,1.52,2.1,2.75,3.27,0.685,0.261,0.396,0.316,-0.767,0.721,-0.587,3.47
CTACCAAGGAGAACAAGGTCGTTGATTACTATTC,0.511,0.515,0.637,0.992,0.011,0.978,0.183,-0.0538,-0.107,-0.114,0.168,0.269,-0.0895,0.25,0.615,1.23,1.05,1.17,0.421,0.589
TTACGAAGGTGAAGGTCGTTGATCCCTCTGTAGA,2.35,1.9,-0.207,1.48,-0.709,2.66,2.48,3.86,2.7,3.16,1.43,2.62,0.0113,-0.332,0.462,1.58,-0.113,1.68,-0.46,2.23
CAAACTAGGTCTAGAGGTCAAAGTCCGCTTCCCG,4.99,5.78,5.83,4.86,1.55,5.14,5.12,5.9,4.3,5.99,3.11,4.41,0.248,0.06,3.03,5.4,2.48,5.69,0.52,3.96
TCAGACAGGTGAATGTAACTCAGGTACGCAGTCG,0.149,0.452,0.0267,0.271,-0.401,0.789,0.834,1.72,2.99,2.36,2.43,0.904,-0.264,-0.0774,0.0893,0.012,-0.109,0.0859,-0.00412,0.652
TAGCCTAGGTCAGTGGGCCAGTATAGTACGCATC,0.672,0.503,-0.786,0.274,-0.999,2.11,2.47,2.57,0.337,1.47,2.3,3.72,-0.247,0.15,0.486,0.1,-0.662,0.533,-1.07,3.01

# Reference: the supplement of paper PMC6555819
